“And” between values parts separate entries of the source, which are not always exact repeats. Equal values may be shown once. Inconclusive results are not listed. The source made the active and inactive calls. Calls follow the shape of the dose curve; as a rule, active = well fitted curve in the direction sought with a large enough effect; inconclusive = small, poorly fitted or top-dose-only effect, or another doubt; inactive = no such curve, though single readings can be large; an effect the other way counts as inactive or inconclusive. Where a SMILES comes first, the peptide text is derived from it. [ ]: non-standard residue; d: D form. pGlu = O=C1CC[C@@H](C(=O)O)N1
Key:
[1] = molecular target: Cytochrome P450 3A7 (Homo sapiens) (UniProt P24462); test: Cytochrome P450 family 3 subfamily A member 7 (CYP3A7) small molecule antagonists: luciferase biochemical qHTS assay (AID 1963596); also: nearly all actives have a fitted effect of over 40% in size; also: potency is read from the fitted curve at half-maximal effect
Cytochrome P450 3A7 (Homo sapiens), sequence (P24462 whole entry, looked up): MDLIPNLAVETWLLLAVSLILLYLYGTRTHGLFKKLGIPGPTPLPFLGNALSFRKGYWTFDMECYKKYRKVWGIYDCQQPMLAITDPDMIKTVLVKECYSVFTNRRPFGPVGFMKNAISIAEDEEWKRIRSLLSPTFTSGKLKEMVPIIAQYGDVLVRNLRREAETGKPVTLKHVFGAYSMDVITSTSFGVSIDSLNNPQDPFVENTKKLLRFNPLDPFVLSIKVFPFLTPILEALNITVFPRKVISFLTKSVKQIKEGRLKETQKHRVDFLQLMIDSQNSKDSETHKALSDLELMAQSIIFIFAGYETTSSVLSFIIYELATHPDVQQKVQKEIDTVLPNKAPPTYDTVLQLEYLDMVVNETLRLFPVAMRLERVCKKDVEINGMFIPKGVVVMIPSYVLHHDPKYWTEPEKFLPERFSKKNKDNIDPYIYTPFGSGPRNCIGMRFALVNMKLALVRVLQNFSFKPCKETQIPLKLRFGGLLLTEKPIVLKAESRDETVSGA
Outline: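 P450-Glo luminescent assay: CYP3A7 enzyme converts a proluciferin substrate to luciferin, detected by luciferase reagent; light proportional to activity. Compounds in DMSO preincubated 10 min with enzyme-substrate mix at room temperature, then NADPH regeneration added for 1 h.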

[2] = Viability qHTS for spleen associated tyrosine kinase inhibitor (SYKi) naive MV4-11 cells (AID 1963823); also: nearly all actives have a fitted effect of over 40% in size; also: potency is read from the fitted curve at half-maximal effect
Outline: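 Compounds were dispensed acoustically onto plates, MV4-11 cells (SYKi-naive) added at 500 per well, and plates incubated 72 hr at 37 C. CellTiter-Glo was added and luminescence measured after 10 min.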

[3] = Viability qHTS for spleen associated tyrosine kinase inhibitor (SYKi) drug resistant MV4-11 cells (AID 1963824); also: nearly all actives have a fitted effect of over 35% in size; also: potency is read from the fitted curve at half-maximal effect
Outline: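 SYK inhibitor-resistant MV4-11 AML cells, 500 per well, added to predispensed compounds and incubated 72 hr at 37 C, 5% CO2. Viability measured by CellTiter-Glo luminescence after 10 min at room temperature.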

[4] = Cellular viability qHTS for adrenocortical cancer (ACC) cell line NCI-H295R (AID 1963990); also: nearly all actives have a fitted effect of over 60% in size; also: potency is read from the fitted curve at half-maximal effect
Outline: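 IC50 and maximal efficacy derive from four-parameter logistic modelling of titration curves, with reads scaled between DMSO-only wells (0%) and doxorubicin hydrochloride (100% inhibition). Compounds spanned up to 46 uM over 48 h.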

[5] = Cellular viability qHTS for adrenocortical cancer (ACC) cell line SW-13 (AID 1963989); conditions: SW-13 ACC cells viability, CellTiter-Glo, 48 h; activity (max response): stronger effect = lower value; also: nearly all actives have a fitted effect of over 65% in size; also: potency is read from the fitted curve at half-maximal effect;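 as to activity (max response): cells grown in serum-free medium with ITS supplement; % is scaled to controls: 0 for no effect and ±100 for the full control effect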
Outline: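 Luminescent ATP read-out (CellTiter-Glo, 20 min at room temperature) measured metabolically competent SW-13 cells after 48 h compound treatment. Final concentrations spanned up to 46 uM; bortezomib served as positive control.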

[6] = Quantitative highthroughput screen to assess conditional lethalithy of NOMO1 cells grown in RPMI1640 with untreated serum (RPMI+s) (AID 1963876); also: nearly all actives have a fitted effect of over 35% in size; also: potency is read from the fitted curve at half-maximal effect;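 as to Viability: 100% = DMSO wells and 0% = empty wells without cells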
Outline: (§1)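 Each medium arm—HPLM with 10% dialyzed FBS, or RPMI1640 with 5 mM glucose and 10% untreated or dialyzed FBS—was screened against an 11-point, 3-fold compound titration for 48 h at 37 °C, with CellTiter-Glo luminescence as endpoint.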

[7] = Quantitative highthroughput screen to assess conditional lethalithy of NOMO1 cells grown in RPMI1640 with dialyzed fetal bovine serum (RPMI+ds) (AID 1963877); also: nearly all actives have a fitted effect of over 30% in size; also: potency is read from the fitted curve at half-maximal effect;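 as to Viability: series mostly up to about 46 µM; 100% = DMSO control wells and 0% = empty wells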
Outline: as §1

[8] = Quantitative highthroughput screen to assess conditional lethalithy of P12 Ichikawa cells grown in Human Plasma-Like Medium with dialyzed fetal bovine serum (HPLM+ds) (AID 1963879); conditions: Potency: viability; also: nearly all actives have a fitted effect of over 35% in size; also: potency is read from the fitted curve at half-maximal effect; as to Viability: series mostly up to about 46 µM
Outline: as §1

[9] = Quantitative highthroughput screen to assess conditional lethalithy of P12 Ichikawa cells grown in RPMI1640 with dialyzed fetal bovine serum (RPMI+ds) (AID 1963880); conditions: Potency: P12-Ichikawa viability; also: nearly all actives have a fitted effect of over 35% in size; also: potency is read from the fitted curve at half-maximal effect;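 as to Viability: 100% = DMSO wells and 0% = empty wells on each plate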
Outline: as §1

[10] = Quantitative highthroughput screen to assess conditional lethalithy of P12 Ichikawa cells grown in RPMI1640 with untreated serum (RPMI+s) (AID 1963881); conditions: Potency: viability; also: nearly all actives have a fitted effect of over 35% in size; also: potency is read from the fitted curve at half-maximal effect;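 as to Viability: series mostly up to about 46 µM; 100% = DMSO wells and 0% = empty wells without cells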
Outline: as §1

[11] = Quantitative highthroughput screen to assess conditional lethalithy of SEM cells grown in Human Plasma-Like Medium with dialyzed fetal bovine serum (HPLM+ds) (AID 1963882); also: nearly all actives have a fitted effect of over 35% in size; also: potency is read from the fitted curve at half-maximal effect; as to Viability: series mostly up to about 46 µM
Outline: as §1

[12] = Quantitative highthroughput screen to assess conditional lethalithy of SEM cells grown in RPMI1640 with unreated serum (RPMI+s) (AID 1963883); also: nearly all actives have a fitted effect of over 35% in size; also: potency is read from the fitted curve at half-maximal effect;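 as to Viability: 100% = DMSO wells and 0% = empty wells without cells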
Outline: as §1

[13] = Quantitative highthroughput screen to assess conditional lethalithy of SEM cells grown in RPMI1640 with dialyzed fetal bovine serum (RPMI+ds) (AID 1963884); also: nearly all actives have a fitted effect of over 35% in size; also: potency is read from the fitted curve at half-maximal effect;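 as to Viability: series mostly up to about 46 µM; 100% = DMSO control wells and 0% = empty wells without cells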
Outline: as §1

[14] = Quantitative highthroughput screen to assess conditional lethalithy of NOMO1 cells grown in Human Plasma-Like Medium with dialyzed fetal bovine serum (HPLM+ds) (AID 1963878)
Outline: as §1

CCCCNc1ncc(-c2ccc(CN3CCOCC3)cn2)c(NC2CCC(O)CC2)n1 (stereo unspecified)
active: Potency [2] 31.7 nM and 57.4 nM | Potency [3] 91 nM
inactive: Potency [1] | Potency [4]

CCn1c(=O)c(-c2ccc(-c3cncs3)cc2Cl)cc2cnc(Nc3ccc(N4CCN(C)CC4)cc3)nc21
inactive: Potency [4]
active: Potency [1] 3010 nM | Potency [2] 291 nM | Potency [3] 461 nM

[Cl][In]([Cl])[Cl]
active: Potency [5] 35.5 µM
inactive: Potency [1] | Potency [2]

CCCCCCCCCCCC(=O)[O][Sn]([CH2]CCC)([CH2]CCC)[O]C(=O)CCCCCCCCCCC
inactive: Potency [2] | activity (max response) [5] 2.55%
active: Potency [1] 19500 nM

CO[C@@]1(NC(=O)CSC[C@@H](N)C(=O)O)C(=O)N2C(C(=O)O)=C(CSc3nnnn3C)CS[C@@H]21
inactive: Potency [1] | Potency [2] | Potency [3] | Potency [4]

CNCCC(Oc1ccccc1OC)c1ccccc1 (stereo unspecified)
inactive: Potency [1] | Potency [2] | Potency [3] | Potency [4]

C[C@@H](CN1CC(=O)NC(=O)C1)N1CC(=O)NC(=O)C1
inactive: Potency [1] | Potency [2] | activity (max response) [5] 3.22% and 6.64% | Potency [4]
active: Potency [6] 469 nM | Potency [7] 332 nM | Potency [8] 372 nM | Potency [9] 590 nM | Potency [10] 833 nM | Potency [11] 93.5 nM | Potency [12] 66.2 nM | Potency [13] 74.3 nM

COc1cc2c(c(OC)c1OC)-c1ccc(OC)c(=O)cc1[C@@H](NC(C)=O)CC2
active: Potency [2] 23.7 nM and 18.6 nM | Potency [5] 25.9 nM and 35.5 nM | Potency [4] 92 nM and 100 nM
inactive: Potency [1] | Potency [6] | Potency [12] | Potency [13]

CN(c1nccc(=O)[nH]1)C1CCN(c2nc3ccccc3n2Cc2ccc(F)cc2)CC1
inactive: Potency [1] | Potency [2] | Potency [6] | Potency [7] | Potency [14] | Potency [8] | Potency [9] | Potency [10] | Potency [12] | Potency [13] | activity (max response) [5] 5.56% | Potency [4]

Cc1c(Nc2ncccc2C(=O)O)cccc1C(F)(F)F
inactive: Potency [1] | Potency [2] | activity (max response) [5] -9.06%

CO[C@@H]1COCC[C@@H]1N[C@@H]1CC[C@@](C(=O)N2CCc3ncc(C(F)(F)F)cc3C2)(C(C)C)C1
inactive: Potency [1] | Potency [2] | Potency [6] | Potency [7] | activity (max response) [5] -5.19% | Potency [4]

COC(=O)Nc1nc2ccc(C(=O)c3cccs3)cc2[nH]1
active: Potency [2] 106 nM | Potency [8] 18.7 nM | Potency [5] 8.2 nM and 126 nM | Potency [4] 9.2 nM and 158 nM
inactive: Potency [1]

O=C1CC2(CCCC2)CC(=O)N1
inactive: Potency [1] | Potency [2] | activity (max response) [5] 11.4%

Cc1ncc(CO)c(C=O)c1O
inactive: Potency [1] | Potency [2] | Potency [3] | Potency [4]

Cc1nc(-c2cn3c(n2)-c2ccc(-c4cnn(C(C)(C)C(N)=O)c4)cc2OCC3)n(C(C)C)n1
active: Potency [2] 148 nM | Potency [3] 2590 nM | Potency [4] 2.51 µM
inactive: Potency [1]

CCN(CC)CCNC(=O)COc1ccc(Cl)cc1
inactive: Potency [1] | Potency [2] | Potency [3] | Potency [4]

CCNC(=O)[C@@H]1CCCN1C(=O)[C@H](CCCN=C(N)N)NC(=O)[C@H](CC(C)C)NC(=O)CNC(=O)[C@H](Cc1ccc(O)cc1)NC(=O)[C@H](CO)NC(=O)[C@H](Cc1c[nH]c2ccccc12)NC(=O)[C@H](Cc1cnc[nH]1)NC(=O)[C@@H]1CCC(=O)N1 ([pGlu]HWSYGLRP-NHEt)
active: Potency [2] 13300 nM
inactive: Potency [1] | activity (max response) [5] 7.58%

Cc1c(C(C)C)c(=O)n(-c2ccccc2)n1C
inactive: Potency [1] | Potency [2] | activity (max response) [5] -5.23%

CCN(C)C(=O)Oc1cccc([C@H](C)N(C)C)c1
inactive: Potency [1] | Potency [2] | Potency [6] | Potency [7] | Potency [14] | Potency [8] | Potency [9] | Potency [10] | Potency [11] | Potency [12] | Potency [13] | activity (max response) [5] 11.5% | Potency [4]

C[N+](C)(C)CCCCCC[N+](C)(C)C
inactive: Potency [1] | Potency [2] | Potency [3] | Potency [4]

CN(C)CCN(Cc1ccsc1)c1ccccn1
inactive: Potency [1] | Potency [2] | Potency [3] | Potency [4]

CC12CC3CC(C)(C1)CC(N)(C3)C2
active: Potency [7] 18700 nM
inactive: Potency [1] | Potency [2] | Potency [11] | Potency [13] | activity (max response) [5] -3.68% | Potency [4]

COc1ccccc1OCC(O)CN1CCN(CC(=O)Nc2c(C)cccc2C)CC1 (stereo unspecified)
inactive: Potency [1] | Potency [2] | Potency [6] | Potency [7] | Potency [14] | Potency [9] | Potency [10] | Potency [13] | activity (max response) [5] 1.47% and 6.99% | Potency [4]

Cc1cccc(C)c1NC(=O)CC12CCCN1CCC2
inactive: Potency [1] | Potency [2] | Potency [3] | Potency [4]

Nc1cccc2c1CN(C1CCC(=O)NC1=O)C2=O (stereo unspecified)
inactive: Potency [1] | Potency [6] | Potency [7] | Potency [14] | Potency [10] | Potency [11] | Potency [13] | activity (max response) [5] -7.43% | Potency [4]
active: Potency [2] 4220 nM

COc1cc(C)nc(-n2nc(C)cc2OC)n1
inactive: Potency [1] | Potency [2] | activity (max response) [5] 11%

CN1C[C@@H]2C[C@H]1CN2c1cc2c(cc1F)c(=O)c(C(=O)O)cn2C1CC1
inactive: Potency [1] | Potency [2] | activity (max response) [5] -2.55%

Source: PubChem BioAssay (NCATS)
